# In the library only some 13% were active in any assay of this set; here they are far more common.
# HCV inh = qHTS Assay for Inhibitors of Hepatitis C Virus (HCV) | Huh7.5.1 HCVcc-Cre infection, luciferase reporter, 44 h | Potency, µM (titrated, usually from 41.8 µM), without a hit: top-dose activity change, negative = inhibition, usual class: inhibitors | actives 3.4% (n = 340,000) | AID 651820, 2012; active means well fitted inhibition curve with a large enough effect; inconclusive means small, poorly fitted or top-dose-only effect, or another doubt; inactive means no such curve, though single readings can be large or run the other way; further: potency means the concentration at half of the fitted maximal effect; on the % scale 0 is the no-effect control and ±100 the full control effect
#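 Luciferase read-out (15 sec integration) after a 15 min room-temperature substrate step quantifies HCVcc-Cre infection. Cells, 1,000 per well, had compound added 4 h post-plating, then virus at ~0.5 moi, and were cultured 44 h.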
# MARV entry inh = qHTS for inhibitors of binding or entry into cells for Marburg Virus; Potency, µM (doses to about 37.8 µM), for inactives: at the highest dose activity change, negative = inhibition, usual class: inhibitors; actives 1.8% (n = 300,000); Marburg virus pseudotyped entry inhibition, cell reporter; AID 540276, 2011; calls by dose curve; tested in HEK293 cells; further: potency means the concentration at half of the fitted maximal effect; on the % scale 0 is the no-effect control and ±100 the full control effect
# Lassa entry inh = qHTS for Inhibitors of binding or entry into cells for Lassa Virus | Lassa virus pseudotype entry inhibition, cell reporter | actives 1.2% (n = 300,000) | Potency, µM (highest dose often 37.9 µM), for inactives: top-dose activity change, negative = inhibition, hits mostly inhibitors; calls by dose curve; tested in HEK293 cells; further: potency means the concentration at half of the fitted maximal effect; on the % scale 0 is the no-effect control and ±100 the full control effect; nearly all actives have a fitted effect of over 50% in size
# Cycloheximide cs = Cycloheximide Counterscreen for Small Molecule Inhibitors of Shiga Toxin; cell reporter, cycloheximide protein synthesis inhibition counterscreen; actives 12% (n = 300,000); max response, %; in the data active means max response mostly above about 13%, no sharp cut-off; inactive means mostly below about 14%; further: read at 38.3 µM for the half of the compounds with a filed dose; 0% is about no effect
# FMDV inh = High Throughput Screening for Foot and Mouth Disease Virus Antivirals; FMDV antiviral cell-based qHTS; Potency, µM (titrated, usually from 57.9 µM), inactives show at the top dose activity change, negative = inhibition, hits mostly inhibitors; actives 1.2% (n = 410,000); calls by dose curve; tested in HEK293T cells; further: read-out not given here; potency means the concentration at half of the fitted maximal effect; on the % scale 0 is the no-effect control and ±100 the full control effect; nearly all actives have a fitted effect of over 45% in size
# Shiga toxin inh = A qHTS for Small Molecule Inhibitors of Shiga Toxin. AID 2315, 2010. Vero cells, Shiga toxin protein synthesis inhibition reporter. inhibition, % at 38.7 µM. actives 9.2% (n = 290,000); in the data active means inhibition mostly above about 28%, no sharp cut-off; inactive means mostly below about 43%; further: 0% is about no effect
# * hit, by the source's call; ? = inconclusive; . = no result shown; [ ] = another dose, or the depositor's remark.
SMILES,HCV inh,MARV entry inh,Lassa entry inh,Cycloheximide cs,FMDV inh,Shiga toxin inh
CCn1c(SCc2ccccc2Cl)nc2ccccc21,?,-22%[46.1 µM],-27%,35*,-8%,26
CC(=O)c1c(C)[nH]c(C(=O)COC(=O)c2nccnc2N)c1C,0%,.,.,.,10%,.
COc1ccc(NCC(=O)N/N=C/c2c(C)nn(Cc3ccccc3)c2Cl)cc1,-22%,?,7.9µM*,16,-21%,9
CN[C@H]1CCc2cc(OC)c(OC)c(OC)c2-c2ccc(N(C)CC(OC)OC)c(=O)cc21,1%,.,.,-1,-10%,-3
CCOC(=O)[C@H](CCc1ccccc1)N[C@H]1CCc2ccccc2N(CC(=O)O)C1=O,11%,.,.,-4,-25%,9
CCC(c1nnnn1C1CCCCC1)N(Cc1ccco1)Cc1cc2ccc(OC)cc2[nH]c1=O (stereo unspecified),3.5µM*,?,?,-6,?,-6
CCCCn1cnc2c(oc3ccccc32)c1=O,-18%,.,.,51*,45%,72*
Cc1occc1C(=O)NC1CCCCCC1,15%,?,6%,17,24%,51
O=C(NC1CCCC(C(F)(F)F)C1)c1ccc([N+](=O)[O-])o1 (stereo unspecified),?,.,.,.,-17%,.
CCOC(=O)c1c(C)oc(NC(=O)COc2ccc(Cl)cc2C)c1C#N,-9%,-11%,-24%,6,-5%,14
O=C(NC12CC3CC(CC(C3)C1)C2)c1ccc(-c2ccccc2Cl)o1,-9%,?,?,44*,-9%,161*
COc1ccc(-c2nc(-c3ccc(C(=O)O)cc3)no2)cc1,.,.,.,.,-79%,.
NC(=O)c1cccnc1Nc1ccccc1Cl,?,15%,3%,30*,38%,56*
O=C(NNC(=S)Nc1ccccc1)c1ccc(O)cc1,23%,.,.,45*,84%,73*
C=CCN(C(=O)c1oc2c(Cl)cc(C)cc2c1C)C1CCS(=O)(=O)C1 (stereo unspecified),?,.,.,60*,6%,60*
CC(=O)NC1CCCN(O)C(=O)/C=C(\C)CCOC(=O)C(NC(C)=O)CCCN(O)C(=O)/C=C(\C)CCOC(=O)C(NC(C)=O)CCCN(O)C(=O)/C=C(\C)CCOC1=O (stereo unspecified),-23%,.,.,-3,20µM*,16
CSc1ccccc1NC(=O)CN(C)C(=O)c1c(C)nn(Cc2ccccc2)c1C,1%,-11%,-15%,.,-15%,.
COc1ccc(-c2noc(-c3ccccc3-c3ccccc3)n2)cc1,?,-19%,-2%,-3,-10%,-11
O=C(O)Cc1ccc(C(=O)c2ccccc2)s1,-6%,?,3%,-2,16%,-10
O=C(NCCCn1ccnc1)c1cc(-c2ccc3c(c2)OCO3)on1,9%,11%,0%,12*,37%,22*
Cc1ccc(C)n1-c1cccc(NC(=O)c2ccccc2)c1,?,8%,-4%,19*,?,38*
CN(CC(O)COC(c1ccccc1)c1ccccc1)C1CCCCC1 (stereo unspecified),-14%,?,?,-2,-24%,-12
O=C(/C=C/NNC(=O)c1ccccc1)c1ccccc1,?,2%,-1%,27*,11%,20
Cc1ccc(NC(=O)Nc2cccc([N+](=O)[O-])c2)nc1,-7%,-2%[46.1 µM],0%,20*,38%,85*
CN1CCN(c2ccc(NC(=O)c3cccc(OCc4ccccc4)c3)cc2)CC1,25µM*,22µM*,-17%,23*,7%,60*
SMILES,HCV inh,MARV entry inh,Lassa entry inh,Cycloheximide cs,FMDV inh,Shiga toxin inh
Cc1c(O)c2c3c(cccc3c1O)C(=O)N(c1ccccc1)C2=O,?,-38%,-17%,-3,22µM*,-6
CCOc1ccc(CCNS(=O)(=O)c2ccc(-c3ccc(=O)[nH]n3)o2)cc1OCC,0%,.,.,-1,17%,-5
Cc1nc2c(ccc3nc(NC(=O)C4CC4)sc32)s1,11%,?,?,52*,58%,85*
Cc1cccc(C(=O)NNC(=O)c2ccc(Br)cc2)c1,18%,12%[46.1 µM],-2%,2,28%,19
C/C=C/c1ccc(OCC(O)CNCCc2ccc(OC)cc2)c(OC)c1 (stereo unspecified),?,.,.,-2,-27%,-3
Cc1cc(C=C(C#N)C#N)c(C)n1-c1ccccc1,?,16%,16%,22*,22%,108*
COc1ccc(C2CC(c3cccs3)=NN2C(=O)CCC(=O)O)cc1 (stereo unspecified),14%,.,.,-2,10%,.
c1cncc(-c2csc(NCc3ccco3)n2)c1,-5%,?,0%,32*,44%,38*
CCc1nnc(NC(=O)C2CCCO2)s1 (stereo unspecified),20%,?,29%[46.1 µM],17*,4%,27
Cc1c(Cl)c(C(=O)NNC(=S)NCc2ccco2)nn1C,20%,-10%,-20%,1,18%,11
Cc1c([C@@H]2Nc3ccccc3NC3=C2C(=O)CC(C)(C)C3)cnn1C,.,2%,.,.,.,.
COCCCNC(=O)CC1C[C@H](C(=O)N2CCCCC2)[C@@]2(CCc3ccccc3)c3[nH]c4ccc(OC)cc4c3CCN2C1=O (stereo partly specified),19%,1%,.,.,7%,.
COc1ccc(-c2sc(NC(C)=O)nc2-c2ccccc2)cc1,?,-1%,-2%,-3,-22%,-5
Cc1ccc(/C=N/Nc2ccnc3cc(Cl)ccc23)c(C)c1,10µM*,?,?,-3,40µM*,-3
Oc1[nH]c2ccccc2c1N=Nc1nc(Nc2ccccc2)nc(N2CCOCC2)n1,14µM*,.,.,-1,?,11
O=C(Nc1ccc(F)cc1)Nc1cnccn1,13%,?,3%[46.1 µM],13*,3%,17
CC(C)Cc1nn2c(=O)cc(COC(=O)c3ccc(NC(=O)CCc4ccccc4)cc3)nc2s1,.,.,?,.,11%,.
CCC(C)c1ccc(C2C3=C(Nc4nc(N)[nH]c(=O)c42)c2ccccc2C3=O)cc1 (stereo unspecified),7.9µM*,.,.,-2,11%,-1
O=C1CC(N(CCc2ccccc2)C(=S)Nc2ccccc2)C(=O)N1c1ccc(Br)cc1 (stereo unspecified),?,?,?,1,-2%,-5
CCc1ccc(C(=O)/C=C/NCc2ccc(F)cc2)cc1,29%,?,-15%,19*,24%,49
Cc1ccc(C)c(CN2C(=O)c3ccccc3S(=O)c3ccc(C(=O)NCCCN4CCCC4)cc32)c1 (stereo unspecified),7.1µM*,.,.,-13,-5%,-16
c1ccc(C[C@H]2CN=C(Nc3ccccc3)N2CCCC2CCCCC2)cc1,4µM*,.,.,.,-18%,.
Oc1c(C=Nc2ccccc2)sc2ccccc12,3%,?,?,-2,-63%,3
COc1ccc(C(=O)Nc2cccc(NC(C)=O)c2)cc1OC,4%,5%,13%,-2,1%,-14
Cn1c(=O)c2c(nc(CN3CCN(c4ccccc4F)CC3)n2Cc2ccccc2F)n(C)c1=O,.,-1%[46.1 µM],-24%[46.1 µM],.,-15%,.
CCCc1cc(C(=O)NCC(C)C)no1,4%,.,.,33*,51%,117*
CN(C)c1ccc(Nc2nc(-c3cccnc3)cs2)cc1,-25%,?,?,52*,-4%,59*
